Shown are actives, neighbours in structure and some others; about 3.6% of the full set was active somewhere.
AmpC inh no detg: qHTS Inhibitors of AmpC Beta-Lactamase (assay without detergent); P00811; AmpC nitrocefin hydrolysis, absorbance 480 nm, 0.0001% Triton; Potency, µM (series often up to 57.1 µM), actives largely listed as inhibitors; 330,000 tested, 0.52% active; also: nearly all actives have a fitted effect of over 20% in size
Target sequence (P00811 whole entry, looked up): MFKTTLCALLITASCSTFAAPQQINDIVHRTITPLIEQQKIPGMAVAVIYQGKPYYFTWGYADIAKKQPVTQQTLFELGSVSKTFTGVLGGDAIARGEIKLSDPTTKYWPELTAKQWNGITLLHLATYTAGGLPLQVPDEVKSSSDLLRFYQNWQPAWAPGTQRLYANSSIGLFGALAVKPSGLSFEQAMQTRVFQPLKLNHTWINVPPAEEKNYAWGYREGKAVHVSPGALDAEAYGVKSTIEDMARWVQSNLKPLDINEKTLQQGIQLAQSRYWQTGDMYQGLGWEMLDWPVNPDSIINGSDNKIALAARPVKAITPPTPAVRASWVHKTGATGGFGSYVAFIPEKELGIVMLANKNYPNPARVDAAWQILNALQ
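20 mM phosphate pH 7.0 + 0.01% (detergent screen) or 0.0001% Triton X-100; 5.3 nM AmpC reagent; cpd preinc 15 min RT; nitrocefin (800 uM stock) to start; A480 q20 s × 4 min; Activity was normalised to no-enzyme and no-compound control wells.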
Sm TGR inh: qHTS Assay for the Inhibitors of Schistosoma Mansoni Peroxiredoxins; Schistosoma mansoni thioredoxin glutathione reductase (TGR), Q962Y6; purified TGR, DTNB reduction, TNB absorbance 405 nm; 360,000 tested, 3% active; Potency, µM (top dose mostly 114 µM), most hits filed as inhibitors; AID 485364, 2010; also: nearly all actives have a fitted effect of over 60% in size
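TGR 20 nM + NADPH 100 uM (dispensed conc.), cpd preinc 15 min RT; start with NADPH (500 uM addition) then DTNB (15 mM addition). Kinetic TNB absorbance, 405 nm filter. Four-parameter Hill fit across titration.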
Giardia FBPA inh: qHTS Assay for Inhibitors of Fructose-1,6-bisphosphate Aldolase from Giardia Lamblia; 290,000 tested, 0.71% active; purified Giardia FBPA; Potency, µM (series often up to 59.6 µM), most hits filed as inhibitors; A8B2U2; AID 2451, 2010; also: nearly all actives have a fitted effect of over 55% in size
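40 nM FBPA preincubated 10 min at RT with compound (up to 57.5 uM final), then substrate plus GAPDH/TPI/NAD/arsenate coupling and diaphorase/resazurin added. Fluorescence read after 20 min at RT, 525/598 nm.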
AmpC inh detg: qHTS Inhibitors of AmpC Beta-Lactamase (assay with detergent); Potency, µM (doses to about 114 µM), usual class: inhibitors; AID 485294, 2010; P00811; 370,000 tested, 0.041% active; AmpC hydrolysis of nitrocefin, absorbance 480 nm, 0.01% Triton; also: nearly all actives have a fitted effect of over 25% in size
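AmpC (5.3 nM in the dispensed reagent) in 20 mM phosphate pH 7.0 with 0.01% (detergent screen) or 0.0001% Triton X-100 was preincubated with compounds for 15 min at room temperature. Nitrocefin was then added from an 800 uM solution, and hydrolysis was followed at 480 nm.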
A number is an active result; . = inactive; ? = inconclusive; / = no result given; ! = a repeat was not active. Calls follow the shape of the dose curve; as a rule, active = well fitted curve in the direction sought with a large enough effect; inconclusive = small, poorly fitted or top-dose-only effect, or another doubt; inactive = no such curve, though single readings can be large; an effect the other way counts as inactive or inconclusive.

SMILES	AmpC inh no detg	Sm TGR inh	Giardia FBPA inh	AmpC inh detg
COc1cc(NC(=S)NC(=O)c2ccco2)ccc1NC(=O)C(C)C	.	25µM	.	.
Cc1nc(-c2nc(CC(=O)NNC(=O)c3ccc(Cl)cc3)cs2)cs1	.	.	.	.
CC1CN(S(=O)(=O)c2cccc(C(=O)OCc3cc(=O)oc4cc(O)ccc34)c2)CC(C)O1 (stereo not given)	.	.	.	.
Oc1ccc(-c2c(C3=CCCCC3)sc3ccccc23)cc1	.	79µM	.	?
C=CCN1CC[C@]23c4c5ccc(O)c4O[C@H]2C(=O)CC[C@@]3(O)[C@H]1C5	.	45µM!	.	?
CCOC(=O)C1CCN(C(=O)CCS(=O)(=O)Cc2ccccc2)CC1	.	45µM	.	.
CC(=O)c1cccc(S(=O)(=O)N2CCC(C(=O)Nc3cccc(C(=O)NC4CC4)c3)CC2)c1	.	.	/	.
CCOc1ccccc1N1CC(C(=O)Nc2ccccc2N2CCOCC2)CC1=O (stereo not given)	.	.	.	?
CC(NC(=O)/C(C#N)=C/c1ccco1)c1ccccc1 (stereo not given)	.	.	.	.
Oc1ccc(N=Cc2cc(Br)c(N3CCOCC3)o2)cc1	.	17.8µM	?	.
COc1ccc(C2=Nc3cccc4cccc(c34)N2)cc1	.	50µM	.	.
O=C1OC(NC(=O)c2ccccc2)C(n2cc(CO)nn2)=C1Cl (stereo not given)	.	0.794µM	.	?
Cc1ccc(N/C(C(Cl)=C(Cl)Cl)=C(/Cl)[N+](=O)[O-])c(C)c1	.	7.94µM	.	.
CC(C)(C)CN1CCNC[C@H]1Cc1cccc2ccccc12	.	22µM	/	?
Cc1ccc(OCCn2cc(C(=O)C3CCCCC3)c3ccccc32)cc1	/	.	/	.
C/C(=N/NC(=O)c1cc2ccccc2cc1O)c1ccco1	25µM	.	/	.
N#C/C(=C\c1ccc(O)c(O)c1)C(N)=S	/	/	14µM	/
Cc1ccc(/C=C/C(=O)OCC(=O)N(CC(C)C)c2c(N)n(Cc3ccccc3)c(=O)[nH]c2=O)o1	.	.	/	.
O=[N+]([O-])c1ccccc1S(=O)(=O)NCc1ccco1	.	.	.	.
N#CC1=C(N)Oc2c(ccc3cccnc23)C1c1ccccc1 (stereo not given)	.	39.8µM	.	.
CN(C)c1ccc(S(=O)(=O)NCC(=O)OCC(=O)Nc2cccc(Cl)c2)cc1[N+](=O)[O-]	.	.	.	.
C[C@@]12C(=O)N(c3cccc(F)c3)C(=O)N1[C@@H]1c3ccccc3OC[C@@H]1[C@H]2c1ccccc1	.	/	/	/
CCOC(=O)N1C2C=C(C)[C@@H]2[C@@H]2CC(=O)N21 (stereo not given in full)	.	.	.	.
O=C(CSc1nc(-c2ccc(F)cc2)nc2c1Cc1ccccc1O2)Nc1ccc(C(=O)O)cc1	.	.	.	63µM
CC1(C)Oc2ccc3ccc(=O)oc3c2[C@@H](O)[C@H]1O	.	.	/	.
SMILES	AmpC inh no detg	Sm TGR inh	Giardia FBPA inh	AmpC inh detg
Cc1ccc(/C=C/S(=O)(=O)NCC(=O)OCC(=O)N2CC(=O)Nc3ccccc32)cc1	.	.	.	.
Cn1nnnc1Sc1ncnc2scc(-c3ccc[nH]3)c12	.	11.2µM	/	.
CC(C)Sc1ncc(Cl)c(C(=O)Nc2nnc(C(C)C)s2)n1	/	.	/	.
C#CCOc1c(Br)cc(C2C(C(=O)OC)=C(C)NC3=C2C(=O)c2ccccc23)cc1OCC (stereo not given)	/	28µM	/	.
CC(C#N)(NC(=O)CN1CCN(S(=O)(=O)c2ccccc2Cl)CC1)C1CC1 (stereo not given)	.	.	/	.
COCCn1c(SCC(=O)N2CCCc3ccccc32)nnc1-c1ccoc1C	.	39.8µM	.	?
ClCC1=Nc2cccc3cccc(c23)N1	.	28µM	?	.
O=C(c1ccco1)N(c1ccccn1)c1ccccn1	.	.	.	.
CC1=C([N+](=O)[O-])C(c2ccccc2)C2=C(N1)c1ccccc1C2=O (stereo not given)	.	14µM	.	.
O=S(=O)(c1ccccc1)N1CCC2(CCN(Cc3nccs3)CC2)CC1	/	/	.	/
Cc1cccc(N2C(=O)CC(N3CCN(c4ccc(Cl)cc4)CC3)C2=O)c1 (stereo not given)	.	.	.	?
Nc1ccc(C(=O)Oc2ccc([N+](=O)[O-])cc2)c(O)c1	.	28µM	.	.
O=C(CCS(=O)(=O)Cc1ccccc1)N1CCc2ccccc2C1	.	28µM	.	.
COc1ccc(/C=C2\Sc3ccc(C(=O)NCCCN4CCCC4)cc3N(C)C2=O)cc1OC	.	.	.	.
CCOc1ccc([N+](=O)[O-])c(N)c1	.	.	.	?
CCSc1ncc(Cl)c(C(=O)N(Cc2ccccc2)Cc2ccco2)n1	/	?	/	.
CO/N=C/C(c1ncc(C(F)(F)F)cc1Cl)S(=O)(=O)c1ccccc1 (stereo not given)	.	.	.	.
Cc1c(C(=O)Oc2cc(N)n(S(C)(=O)=O)n2)cccc1[N+](=O)[O-]	.	8.9µM	.	.
CC(=O)OCC1=C(C(=O)O)N2C(=O)[C@@H](NC(=O)Cc3cccs3)[C@@H]2SC1	/	/	.	/
COc1cc(CN2CCNC(=O)C2CC(=O)N2CCCO2)cc(OC)c1 (stereo not given)	.	.	.	.
COc1ccc(CN2CCNC(=O)C2CC(=O)NCc2ccc(C)s2)c(OC)c1 (stereo not given)	.	31.6µM	.	.
CCC(=C(c1ccc(OC)cc1)c1ccc(OC)cc1)c1cn(CC(O)CN2CCN(C)CC2)c2ccccc12 (stereo not given)	.	.	.	.
Cc1cc2cc(CN(Cc3ccco3)S(=O)(=O)c3c(C)ccc4nsnc34)c(=O)[nH]c2cc1C	.	45µM	.	.
Cc1ccc(CN(C(=O)c2ccccc2F)c2ccccn2)o1	/	44.7µM	/	.
COc1cc(/C=N/Nc2nncn2N)ccc1OCc1c(C)no[n+]1[O-]	.	.	5µM	.
CCCCCCC(=O)Nc1c2c(nc3ccccc13)N(C)CC2	/	.	.	?
COc1cc2c(cc1Cl)/C(=C\CCN(C)C)c1ccccc1S2	.	28µM	.	.
O=C(CSC1=NS(=O)(=O)c2ccccc21)Nc1ccccc1	.	2.5µM	.	?
Oc1ccc(/C=N/Nc2nc(-c3ccc(Cl)cc3)cc(C(F)(F)F)n2)cc1	16µM	.	.	.
CC(=O)OC1CC(OC(C)=O)[C@]2(C)C(CC(OC(C)=O)[C@@]3(C)C4=CC(=O)OC(c5ccoc5)[C@]4(C)CCC32)C1(C)C (stereo not given in full)	/	/	.	/

Screening results (PubChem BioAssay)
